Data taken from PMC12670160, “A drug-repurposing screen of FDA- and EMA-approved drugs identifies two NF-κB inhibitors active against eumycetoma” (Journal of Antimicrobial Chemotherapy, 2025).
Structures can show the parent of a compound that is named as a salt. Where two headings read alike, the source gives them in different places. Out of some 5,300 compounds screened, about 130 (2.5%) showed an effect of 50% or more. The sample as a whole holds a higher share of strong results than the screen did.

Tested on: M. mycetomatis strain mm55
Details: 96 h, 2 µM

| Compound | % viability (m. mycetomatis hyphae) [%] | % viability (primary screen, metabolic activity vs growth control, inhibitor) [%] |
| --- | --- | --- |
| C=C(C)[C@@H]1[C@H]2OC(=O)[C@H]1[C@]1(O)C[C@H]3O[C@]34C(=O)O[C@H]2[C@]14C [ONC0004797, picrotoxinin] | 48.22 | – |
| OCC(O)[C@H]1O[C@@H]2O[C@H](C(Cl)(Cl)Cl)O[C@@H]2[C@H]1O (stereo partly shown) [ONC0004285, chloralose] | 88.6 | – |
| O=C(Nc1ccccc1F)N[C@H]1N=C(c2ccccc2)c2ccccc2NC1=O [ONC0000966, rsv604] | 70.36 | – |
| CC(=O)NCCCOc1ccc(C(=O)N2CCC(N3C(=O)CCc4ccccc43)CC2)cc1 [ONC0002419, fuscoside] | 92.96 | – |
| C=CCN1CC[C@@]2(C)c3cc(O)ccc3C[C@H]1[C@H]2C [ONC0000854, skf10047] | 56.88 | – |
| C[C@@H](N)C(=O)N[C@@H](CO)C(=O)N[C@H](C(=O)N[C@H](C(=O)N[C@H](C(=O)N[C@@H](CC(N)=O)C(=O)N[C@@H](Cc1ccc(O)cc1)C(=O)N[C@H](C(N)=O)[C@@H](C)O)[C@@H](C)O)[C@@H](C)O)[C@@H](C)O [ONC0001968, dapta] | – | 96.08 |
| COC(=O)CC[C@@H]1N=C(c2ccccn2)c2cc(Br)ccc2-n2c(C)cnc21 [ONC0001123, remimazolam benzenesulfonate] | 82.85 | – |
| COc1ccsc1CNCC[C@@]1(c2ccccn2)CCOC2(CCCC2)C1 [ONC0001391, oliceridine hydrochloride] | 102.3 | – |
| CN(C)CCNc1nc2cc(O)ccc2c2c1C(=O)c1ccccc1-2 [ONC0002255, tas103 dihydrochloride] | 114.4 | – |
| CC(=O)O[C@H]1CC[C@@]2(C)C(=CC(=O)[C@@H]3[C@@H]2CC[C@]2(C)C(=O)CC[C@@H]32)C1 [ONC0002730, 7oxodehydroepiandrosterone acetate] | 95.04 | – |
| O=C1NC(=S)NC(=O)C1C(=O)Nc1ccccc1 [ONC0002959, merbarone] | 104.2 | – |
| O=C1C=C2C=C[C@@H]3C[C@@]2(O1)[C@H]1CCCCN31 [ONC0004197, securinine] | 79.41 | – |
| C[C@]12CC[C@H](O)C[C@@H]1CC[C@@H]1[C@H]2CC[C@]2(C)C(=O)CC[C@@H]12 [ONC0005247, epiandrosterone 3androsterone] | 106.6 | – |
| Oc1ccc2c3c1O[C@H]1c4[nH]c5c(c4C[C@@]4(O)[C@@H](C2)N(CC2CC2)CC[C@]314)C[C@@]1(O)[C@H]2Cc3ccc(O)c4c3[C@@]1(CCN2CC1CC1)[C@H]5O4 [ONC0002653, norbinaltorphiminedihydrochloride] | 66 | – |
| Cc1ccccc1-n1c(CF)nc2ccc(N)cc2c1=O [ONC0003405, afloqualone] | 71.52 | – |
| Cc1ncc(OC[C@@]2(c3cccc(F)c3)C[C@H]2C(=O)Nc2ccc(F)cn2)c(C)n1 [ONC0001232, lemborexant] | 126.3 | – |
| OCC(Br)(Br)Br [ONC0003374, 222tribromoethanol] | 70.94 | – |
| NC(=S)N/N=C/c1coc2ccccc2c1=O [ONC0001578, fpa124] | 55.38 | – |
| CC(=O)[C@H]1CC[C@H]2[C@@H]3CC[C@@H]4C[C@H](O)CC[C@]4(C)[C@H]3CC[C@]12C [ONC0001671, allopregnanolone] | 102.1 | – |
| CC(C)(O)[C@H]1[C@@H]2OC(=O)[C@@H]1[C@]1(O)C[C@H]3O[C@]34C(=O)O[C@H]2[C@]14C [ONC0002779, picrotin] | 109.3 | – |

| Compound | % viability (m. mycetomatis hyphae) [%] | % viability (primary screen, metabolic activity vs growth control, inhibitor) [%] |
| --- | --- | --- |
| c1ccc(CC(c2ccccc2)N2CCCCC2)cc1 (stereo not shown) [ONC0000060, 112diphenylethylpiperidine] | 45.07 | – |
| Oc1ccc2c3c1O[C@H]1c4oc5ccccc5c4C[C@@]4(O)[C@@H](C2)N(CC2CC2)CC[C@]314 [ONC0001439, naltriben] | 49.95 | – |
| Cc1cccc(C)c1N=C1NCCCS1 [ONC0000628, xylazine] | 103.4 | – |
| Cc1[nH]c2ccc(O)cc2c1CCN [ONC0000021, 2methyl5hydroxytryptamine] | 80.31 | – |
| CN(C(=O)/C=C/c1ccoc1)[C@@H]1CC[C@@]2(O)[C@H]3Cc4ccc(O)c5c4[C@@]2(CCN3CC2CC2)[C@H]1O5 [ONC0001145, nalfurafine hydrochloride] | 84.21 | – |
| Clc1ccc(CO/N=C(\Cn2ccnc2)c2ccc(Cl)cc2Cl)c(Cl)c1 [Oxiconazole nitrate] | 0.8852 | – |
| CC(=O)O[C@H]1CC[C@@]2(C)C(=CCC3C2CC[C@]2(C)C(=O)CCC32)C1 (stereo partly shown) [ONC0003269, prasterone acetate] | 44.2 | – |
| O=C(C[S+]([O-])C(c1ccccc1)c1ccccc1)NO (stereo not shown) [ONC0001184, adrafinil] | 106.5 | – |
| COc1cc2cc(c1Cl)N(C)C(=O)C[C@H](OC(=O)C(C)C)[C@]1(C)O[C@H]1[C@H](C)[C@@H]1C[C@@](O)(NC(=O)O1)[C@H](OC)/C=C/C=C(\C)C2 [ONC0000769, ansamitocin p3] | 44.45 | – |
| OC1(c2ccc(Cl)cc2)c2ccccc2C2=NCCN21 (stereo not shown) [ONC0005297, mazindol] | 110.5 | – |
| CC(C)CC(N)C1(c2ccc(Cl)cc2)CCC1 (stereo not shown) [ONC0002665, bts54505] | 62.54 | – |
| COC(=O)C1=C(C)NC(C)=C(C(=O)OCCCN2CCC(c3ccccc3)(c3ccccc3)CC2)[C@@H]1c1cccc([N+](=O)[O-])c1 [ONC0000198, dexniguldipine] | 76.6 | – |
| Oc1ccc2c3c1O[C@H]1[C@@H](O)CC[C@@]4(O)[C@@H](C2)N(CC2CCC2)CC[C@]314 [ONC0002017, nalbuphinehcl] | 86.82 | – |
| COc1ccc(C(=O)c2c(C)n(CCN3CCOCC3)c3ccccc23)cc1 [ONC0001936, pravadoline] | 72.97 | – |
| COC(=O)/C=C/C(=O)N[C@@H]1CC[C@@]2(O)[C@H]3Cc4ccc(O)c5c4[C@@]2(CCN3CC2CC2)[C@H]1O5 [ONC0001459, betafunaltrexamine] | 48.02 | – |
| Ic1cncc(OC[C@@H]2CCN2)c1 [ONC0001838, 5iodoa85380] | 120.9 | – |
| O=C(O)Cc1cccnc1C(=O)O [ONC0001551, homoquinolinicacid] | 85.08 | – |
| Oc1ccc2c3c1O[C@H]1c4[nH]c5ccccc5c4C[C@@]4(O)[C@@H](C2)N(CC2CC2)CC[C@]314 [ONC0001519, naltrindole] | 93.26 | – |
| Cc1ccc2c(c1)[C@]13CCCC[C@@H]1[C@H](C2)N(C)CC3 [ONC0001964, dimemorfan] | 96.79 | – |
| COc1ccc(C(=O)c2c(C)n(CCN3CCOCC3)c3cc(I)ccc23)cc1 [ONC0003455, am630 iodopravadoline] | 49.32 | – |
